In all, about 110,000 compounds were measured (“z-score”: median about -0.1, highest 2% from about 2 on). Many of the other results were omitted from the sample, so the highest values are more common in it than they were. Activity calls are given as the source filed them.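 How the source made its calls: active means z-score in the third read window above 3 or below -3; inactive means the rest.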
target: Metabotropic glutamate receptor 8 (Rattus norvegicus) (UniProt P70579); experiment: rat mGluR8 modulators via GIRK flux, primary screen, cell-based, thallium flux, HTS (AID 488969); conditions: HEK293 rat mGluR8, GIRK (G protein-gated inwardly rectifying potassium channel) thallium flux, FluoZin2; at 10 µM; stronger effect = higher value; submaximal glutamate (EC20) added with thallium
Sequence (P70579 whole entry, looked up): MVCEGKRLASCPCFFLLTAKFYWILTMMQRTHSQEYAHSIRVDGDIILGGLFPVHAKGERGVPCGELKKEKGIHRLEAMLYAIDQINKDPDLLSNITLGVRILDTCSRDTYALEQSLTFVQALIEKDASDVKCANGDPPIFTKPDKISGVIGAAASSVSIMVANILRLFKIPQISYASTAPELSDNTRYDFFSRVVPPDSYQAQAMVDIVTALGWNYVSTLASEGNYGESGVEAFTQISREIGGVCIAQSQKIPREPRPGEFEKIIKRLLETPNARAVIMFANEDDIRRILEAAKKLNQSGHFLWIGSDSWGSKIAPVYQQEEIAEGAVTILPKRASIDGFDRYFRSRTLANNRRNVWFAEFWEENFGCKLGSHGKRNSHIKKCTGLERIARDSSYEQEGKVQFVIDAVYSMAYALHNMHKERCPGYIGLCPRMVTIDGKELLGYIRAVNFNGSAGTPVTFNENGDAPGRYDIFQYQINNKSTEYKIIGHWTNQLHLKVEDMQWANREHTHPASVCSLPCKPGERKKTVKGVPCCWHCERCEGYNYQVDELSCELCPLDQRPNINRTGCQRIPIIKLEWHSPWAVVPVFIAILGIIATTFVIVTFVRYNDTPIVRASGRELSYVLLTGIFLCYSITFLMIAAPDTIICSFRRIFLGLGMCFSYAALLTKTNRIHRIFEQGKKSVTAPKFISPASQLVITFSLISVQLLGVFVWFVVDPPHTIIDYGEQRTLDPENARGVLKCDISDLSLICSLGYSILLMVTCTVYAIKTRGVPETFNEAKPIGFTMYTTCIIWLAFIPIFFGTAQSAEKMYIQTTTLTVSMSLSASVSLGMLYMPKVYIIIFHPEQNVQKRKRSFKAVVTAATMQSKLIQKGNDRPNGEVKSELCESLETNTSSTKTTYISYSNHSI

Row | SMILES | z-score
1 | Cc1ccc(C(=O)c2cn[nH]c2-c2cc(Cl)ccc2O)cc1 | -0.48
2 | Cc1ccc(NC(=O)c2ccc3nc[nH]c3c2)cc1C | 0.551
3 | CCOC(=O)C1CCCN(C(=O)c2cccs2)C1 (stereo unspecified) | -0.161
4 | S=C(Nc1ccccc1Cl)Nc1ccc(Cl)cc1Cl | 5.05 (active)
5 | COC(=O)Cn1c(=NC(=O)c2ccc(OC)cc2)sc2cc(OC)ccc21 | -0.189
6 | Cc1cc(C(=O)NNC(=S)NCC(C)C)cs1 | 0.377
7 | O=C1CCC(=O)N1OCCCOc1ccc(Br)cc1Cl | 0.401
8 | CCOC(=O)c1cccc(NC(=O)C2CCCN2S(=O)(=O)c2cccc3cccnc23)c1 (stereo unspecified) | -0.226
9 | COc1cccc(CNCCc2c[nH]c3ccccc23)c1OCc1ccccc1 | 1.32
10 | O=C(COc1ccc(C(=S)N2CCOCC2)cc1)N1CCCC1 | -0.301
11 | CN1CCN(C(=O)CN(c2cccc(Cl)c2)S(=O)(=O)c2ccccc2)CC1 | -0.681
12 | CC1=C(C(=O)NCc2ccccc2)C(c2ccccc2OCC(N)=O)NC(=O)N1 (stereo unspecified) | 0.226
13 | C=C(C)C1CC=C(C)/C(=N/NC(=O)COc2ccc(C)cc2)C1 (stereo unspecified) | 1.47
14 | Fc1ccccc1-c1nnc2c3ccccc3nc(N3CCOCC3)n12 | -0.0489
15 | CN(Cc1ccc(-n2cccn2)cc1)C(=O)c1cnn2c1NC(c1ccco1)CC2C(F)(F)F (stereo unspecified) | -0.35
16 | Cc1cccc(C(=O)NNC(=O)C(=O)NC(C)(C)C)c1 | 2.45
17 | CC(=O)c1cccc(NC(=O)c2ccc(N(Cc3ccccc3)S(C)(=O)=O)cc2)c1 | -0.207
18 | C=C(C)C1CC=C(C)/C(=N\NC(=O)CCc2ccccc2)C1 (stereo unspecified) | -0.339
19 | Cc1nnc(SCC(=O)N2c3ccccc3C(C)(c3ccc(Cl)cc3)CC2(C)C)s1 (stereo unspecified) | 0.227
20 | Cc1ccccc1C(=O)Nc1nc(=S)ss1 | 2.56
21 | CC(C)CCn1c(CN2CCN(Cc3ccccc3)CC2)nc2c1c(=O)n(C)c(=O)n2C | 0.709
22 | CCCCCNc1nc(-c2ccccc2)cs1 | 3.86 (active)
23 | COc1cc2c(C(=O)NCc3ccc4c(c3)OCO4)cn(C)c(=O)c2cc1OC | -0.397
24 | C/C(=N\Nc1ccc(C(=O)O)cc1)c1nc2ccccc2n1C | -0.702

Row | SMILES | z-score
25 | COc1ccc(-c2nc(Cn3c(SCc4ccc(F)cc4)nc4ccncc43)c(C)o2)cc1OC | 0.565
26 | Cc1ccccc1NCc1ccc(O)c2ncccc12 | 0.65
27 | O=C(CSc1nc(-c2ccccc2)cc(C(F)(F)F)n1)NCCN1CCOCC1 | 2.92
28 | Cn1cccc1Cc1nnc(SCC(=O)Nc2ccc(F)cc2)n1-c1ccc(F)cc1 | -0.84
29 | CC(C)(C)c1ccc(OCCON2C(=O)CCC2=O)c(Cl)c1 | 3.08 (active)
30 | Cc1nn(CC(=O)Nc2ccc(S(=O)(=O)N(C)C)cc2)c(C)c1[N+](=O)[O-] | -0.0283
31 | O=C(CSc1cccc2cccnc12)NCc1ccco1 | -0.028
32 | CS(=O)(=O)N(CCc1ccccc1)CC(=O)NCc1cccnc1 | 0.68
33 | O=C(Nc1nc2ccc(Cl)cc2s1)c1ccc(Br)o1 | 6.8 (active)
34 | CCOc1ccccc1NC(=O)Cc1c(F)cccc1Cl | -0.491
35 | Cn1cc(CNC(=O)C2CCCCC2)cn1 | -0.556
36 | CN(Cc1ccccc1)c1nc2c(c(=O)[nH]c(=O)n2C)n1CCSc1ncccn1 | 0.672
37 | O=C(O)CCCCNS(=O)(=O)c1ccc(Cl)c(C(F)(F)F)c1 | -0.602
38 | c1ccc(CSc2nnnn2-c2ccccc2)cc1 | -0.542
39 | CCCOC(=O)c1ccc(NC(=O)Oc2ccccc2)cc1 | 0.454
40 | Cc1ccsc1/C=N/n1c(COc2ccccc2)n[nH]c1=S | 0.533
41 | CN(C)c1ccc(N=Nc2ccccc2C(=O)OCC(=O)NC2CCCC2)cc1 | -0.235
42 | c1ccc(CCNc2ncnc3c2cnn3-c2ccccc2)cc1 | -1.25
43 | Cn1nnnc1SCC(=O)Nc1ccccc1C(=O)NCc1ccccc1 | 0.00964
44 | Cc1ccc(C)c(-c2cc(C(=O)NCc3cccs3)c3ccccc3n2)c1 | -0.0338
45 | CCn1c2ccccc2c2cc(NC(=O)C/C(C)=N/NC(=O)c3ccccc3N)ccc21 | -0.0756
46 | O=S(Cc1ccc(Br)cc1)Cc1nnc(SCc2c(Cl)cccc2Cl)n1-c1ccccc1 (stereo unspecified) | 0.0461
47 | OC1CCN(c2c3c(nc4cc(-c5ccc(Cl)cc5)nn24)CCC3)CC1 | -0.738
48 | CCCn1c(SCC(=O)/C(C#N)=C(\C)N)n[nH]c1=O | -0.649

Row | SMILES | z-score
49 | CCN(CC)CC(O)COCCC12CC3CC(CC(C3)C1)C2 (stereo unspecified) | 3.04 (active)
50 | CCc1ccc(C(=O)NC(=S)Nc2ccc3c(c2)OCCO3)cc1 | 0.946
51 | Cc1c(Cl)cccc1NC(=S)NCc1cccn1C | 0.262
52 | Fc1ccccc1NC(=S)NCCc1ccccc1 | 0.134
53 | CCC(=O)Nc1nc2ccc3nc(C)sc3c2s1 | 3.6 (active)
54 | CCCCCCc1cc2cc(C(N)=O)c(=N)oc2cc1O | -1.44
55 | O=C(O)C1CC(=O)N(Cc2cccs2)C1 (stereo unspecified) | 0.254
56 | O=C(CN1CCCCCCC1)N/N=C/c1ccc(F)cc1F | -0.63
57 | CCOC(=O)C1=C(CC)Nc2ccccc2N=C1NC(=O)c1cc(S(=O)(=O)N(C)C)ccc1Cl | 0.243
58 | Cc1cc(C)nc(Sc2ncnc3sc4c(c23)CCC4)n1 | 5.12 (active)
59 | CCC(=O)n1nc(-c2cccnc2)nc1NCc1ccc(OC)cc1 | -5.08 (active)
60 | c1ccc(C2CCC(N3CCC(N4CCCCC4)CC3)CC2)cc1 (stereo unspecified) | -0.423
61 | Cc1ccsc1/C=N/Nc1nc(Cl)c(Cl)cc1Cl | 0.292
62 | c1cn(C23CC4CC(CC(C4)C2)C3)cn1 | 4.17 (active)
63 | CC(C)OC(=O)c1c2nc3ccccc3nc2n2c1[nH]c(=O)c1ccccc12 | 16.9 (active)
64 | CN(CC(=O)NC(=O)NCc1ccccc1)Cc1ccc(Cl)cc1 | -0.334
65 | O=c1c(C(c2ccccc2)c2c(O)sc3ccccc3c2=O)c(O)sc2ccccc12 | 7.03 (active)
66 | Cc1ccc(NC(=S)N/N=C/c2c(Cl)cccc2Cl)c(C)c1 | 9.31 (active)
67 | COc1ccc(/C=N/n2c(=O)[nH]c3c([nH]c4ccc(C)cc43)c2=O)cc1CN1CCOCC1 | -0.0345
68 | O=C(c1cccs1)N1N=C(c2ccccc2)CC1c1ccccc1 (stereo unspecified) | -0.101
69 | O=C1CCCc2sccc2N1 | -0.164
70 | Clc1ccc(-c2nnc3n2CCCS3)cc1 | 0.105
71 | CNC(=O)c1[nH]cnc1C(=O)Nc1ccccc1C | 0.825

Source: PubChem BioAssay AID488969 (Vanderbilt High Throughput Screening Facility, 2010)
